Assay outcomes: PubChem BioAssay, National Center for Advancing Translational Sciences (NCATS)
Only some compounds are listed: those with a hit (about 11% of all), similar ones and a draw of the others.
MCF10A rerep: induces DNA re-replication in MCF 10a normal breast cells; MCF 10A DNA re-replication, Hoechst nuclear intensity, 48 h; Potency, µM (doses to about 46.1 µM), for inactives: at the top dose activity, positive = re-replication, usual class: activators; actives 2.9% (n = 350,000); also: potency is read from the fitted curve at half-maximal effect; % of control where 0% means no effect; nearly all actives have a fitted effect of over 50% in size
RORg inh: blocks mouse ROR gamma transcriptional activity; Drosophila S2 Gal4-RORgamma UAS-luciferase reporter, 20 h; Potency, µM (highest dose often 53.6 µM), inactives show at the top dose activity change, negative = inhibition, most hits filed as inhibitors; actives 5.4% (n = 310,000); AID 2551; also: potency is read from the fitted curve at half-maximal effect; % is scaled to controls: 0 for no effect and ±100 for the full control effect; nearly all actives have a fitted effect of over 60% in size
Target sequence (P51450 whole entry, looked up, the tested form may be a part): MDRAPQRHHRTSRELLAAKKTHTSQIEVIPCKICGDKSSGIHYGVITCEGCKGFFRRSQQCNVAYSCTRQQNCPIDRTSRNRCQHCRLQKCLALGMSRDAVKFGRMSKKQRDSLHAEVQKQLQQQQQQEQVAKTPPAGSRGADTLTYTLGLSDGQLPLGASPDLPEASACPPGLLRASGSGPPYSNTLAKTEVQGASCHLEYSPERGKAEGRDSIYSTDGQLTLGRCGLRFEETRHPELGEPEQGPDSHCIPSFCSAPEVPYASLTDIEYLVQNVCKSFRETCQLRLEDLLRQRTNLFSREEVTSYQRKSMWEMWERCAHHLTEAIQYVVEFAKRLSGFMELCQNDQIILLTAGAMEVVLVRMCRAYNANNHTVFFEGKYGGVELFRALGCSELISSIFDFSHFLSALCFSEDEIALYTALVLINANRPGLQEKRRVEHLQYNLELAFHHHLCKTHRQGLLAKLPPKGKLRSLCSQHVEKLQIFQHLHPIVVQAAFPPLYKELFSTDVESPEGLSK
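Compounds are pin-transferred onto Drosophila Schneider cells expressing a copper-inducible Gal4–ROR gamma transactivation domain fusion. After 1 hr, copper sulfate is added to 700 uM final; luciferase is read 20 hr later.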
SW480 rerep: induces DNA re-replication in SW480 colon adenocarcinoma cells | actives 1.8% (n = 340,000) | Potency, µM (doses to about 46.1 µM), for the others: at the highest dose re-replication activation, most hits filed as activators | AID 624297 | SW480 DNA re-replication, Hoechst DNA content imaging, 48 h; also: potency is read from the fitted curve at half-maximal effect; % of control where 0% means no effect; nearly all actives have a fitted effect of over 55% in size
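Hoechst fluorescence of nuclei (405 nm excitation, 500-530 nm emission) measured by plate-scanning imager after 48 hr compound exposure at 37 C; re-replication scored as increased number of nuclei with elevated intensity.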
IL-1B inflam inh: inhibitors of inflammasome signaling (IL-1 beta secretion) | actives 4.7% (n = 360,000) | activity change, % at 57.5 µM | THP-1 LPS/ATP IL-1B secretion, AlphaLISA, 16 h; hits give low values; in the data active = activity change below about -50%; inconclusive = mostly about -30% to -49%; also: % is scaled to controls: 0 for no effect and ±100 for the full control effect
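THP-1 cells pretreated 1 hr with compounds (up to 57.5 uM final), then stimulated with LPS (250 ng/mL final) plus ATP (1.25 mM final); secreted IL-1B measured by AlphaLISA after 16 hr, decreased signal indicating inhibition.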
Gal4-VP16 FLuc: counter-screen for ROR gamma inhibitors: Gal4-VP16 reporter; actives 3.5% (n = 310,000); Drosophila S2 Gal4-VP16 UAS-luciferase, luminescence, 20 h; Potency, µM (doses to about 53.6 µM), for the others: at the highest dose activity, negative = inhibition, hits mostly inhibitors;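 also: Gal4-VP16 expression switched on by copper sulfate through the metallothionein promoter; potency is read from the fitted curve at half-maximal effect; % is scaled to controls: 0 for no effect and ±100 for the full control effect; nearly all actives have a fitted effect of over 50% in size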
Numbers without * were called inactive; i = inactive; ? = inconclusive; / = no result given; ! = not confirmed by another sample; [ ] = dose if it differs, or a comment. Unless noted, calls follow the shape of the dose curve; as a rule, active = well fitted curve in the direction sought with a large enough effect; inconclusive = small, poorly fitted or top-dose-only effect, or another doubt; inactive = no such curve, though single readings can be large; an effect the other way counts as inactive or inconclusive.

SMILES	MCF10A rerep	RORg inh	SW480 rerep	IL-1B inflam inh	Gal4-VP16 FLuc
NNc1ccc2c(C(F)(F)F)cc(C(F)(F)F)nc2n1	-10%	13µM*	11%	16	1%
CCS(=O)(=O)N1CCCC(C(=O)NCCc2ccc(C)cc2)C1 (stereo unspecified)	-67%	14%	13µM*	14	5%
Cc1nn(-c2ccccc2)c(N)c1N=Nc1cccc(S(=O)(=O)N2CCOCC2)c1	-14%	-10%	?	-56*	-12%
CC1(C)Cc2c(c(-c3ccco3)nc3sc4c(NCCCO)ncnc4c23)CO1	1%	-9%	-6%	44	-4%
CCN1CCc2c(sc(NC(=O)c3ccc(S(=O)(=O)N(CC)c4ccccc4)cc3)c2C(N)=O)C1	12µM*	-40%	?	-96*	?
CCn1c(SCc2ccc(OC)c(F)c2)nc2ccccc2c1=O	18µM*	-38%	6%	-15	3%
COCCN(C(=O)CCl)C(C(=O)NC1CCCCC1)c1ccccc1C (stereo unspecified)	?	?	13µM*	-101*	?
COc1cc2c(cc1OC)CN(c1ccc(C(N)=O)cc1[N+](=O)[O-])CC2	?	2%	-6%	?	5%
CC(C)(C)c1nnc2sc(SCC(=O)N3CCCCC3)nn2c1=O	24%	/	-4%	-92*	/
CCc1ccc(-c2nc(CN3CCC(C(=O)NCc4ccccc4OC)CC3)c(C)o2)cc1	?	?	?	?	20µM*
OC(c1ccco1)c1nc(-c2ccc(F)c(Cl)c2)cs1 (stereo unspecified)	/	/	/	0	/
CSc1cccc(NC(=O)COC(=O)C2CCN(S(=O)(=O)c3ccccc3)CC2)c1	4%	/	?	-4	/
Cc1ccc(-c2c(C#N)c(N)n3c(nc4ccccc43)c2C#N)cc1	18µM*	?	18µM*	-24	?
COCc1nc2ccccc2n1Cc1ccc(Br)cc1	-6%	10µM*	5%	23	?
Cc1cc(=O)[nH]c(N/N=C/C=C/c2ccccc2)n1	0%	13µM*	-14%	-10	-20%
CCC(=O)NC(=S)N1CCN(c2ccc([N+](=O)[O-])cc2Cl)CC1	20%	4µM*	?	-6	16µM*
S=C(c1ccccc1)N1CCN(c2ccccc2)CC1	14%	/	0%	-17	/
Cc1ccc(C)c(S(=O)(=O)c2c(C)cc(C)[nH]c2=O)c1	1%	29%	6%	1	4%
CCOC(=O)C1=C(COC(=O)[C@H](C)NS(=O)(=O)c2ccc(NC(C)=O)cc2)NC(=O)NC1C (stereo partly specified)	6%	/	1%	-8	/
CCCCn1c(N)c(N(CC(C)C)C(=O)C2=COCCO2)c(=O)[nH]c1=O	-8%	/	-4%	12	/
COc1ccc(NS(=O)(=O)c2ccc(OC)c(NC(=O)CNC(=O)c3ccc(OC)cc3)c2)cc1	17%	/	-17%	0	/
COCCSc1nc2c(c(=O)[nH]c(=O)n2C)n1CCCc1ccccc1	1.5µM*	8%	6%	17	2%
O=C(N[C@@H](Cc1ccccc1)C(=O)OCc1ccccc1)c1nc[nH]c1C(=O)NC(c1ccccc1)c1ccccc1	?	3.5µM*	22%	0	5.6µM*
CC1Sc2ccc(S(=O)(=O)CCC(=O)N3CCN(c4ccccc4F)CC3)cc2NC1=O (stereo unspecified)	-1%	5%	4%	10	?
O=C(NC(c1ccc(Cl)cc1)c1ccsc1)C1CCN(Cc2cccc(Cl)c2)CC1 (stereo unspecified)	/	/	/	0	/
SMILES	MCF10A rerep	RORg inh	SW480 rerep	IL-1B inflam inh	Gal4-VP16 FLuc
O=C1c2ccccc2NC(c2cccc([N+](=O)[O-])c2)N1CCc1ccccc1 (stereo unspecified)	4%	-7%	9%	-83*	-7%
COc1cc(Br)cc(/C=C/c2ccc3cccc(O)c3n2)c1OC	5%	2.5µM*	-8%	2	?
CCOc1ccc(/C=C2\SC(=S)N(CCCC(=O)NCCCN3CCOCC3)C2=O)cc1	?	0.4µM*	16µM*	-89*	0.89µM*
CCN(CC)CCN(Cc1cc2cc3c(cc2[nH]c1=O)OCCO3)C(=S)NCC(C)C	?	27%	-1%	-62*	0%
CCOc1ccc(NC(=O)COC(=O)CNC(=O)c2ccc(-c3ccccc3)cc2)cc1	-4%	/	1%	3	/
S=C(NCc1ccccc1)NC1CCCCC1	-1%	4µM*	-3%	11	18µM*
COc1cc(C(=O)Nc2nc3ccccc3[nH]2)cc(OC)c1OC	0%	10µM*	12%	?	10µM*
COCCCNC(=O)COc1cc2c(c3oc(=O)c(C)c(C)c13)CCC(C)(C)O2	6%	-10%	-5%	-7	-10%
COc1ccc(OC)c(NC(=S)N(CCc2c(C)[nH]c3ccccc23)Cc2cccs2)c1	1%	8.9µM*	?	-10	8%
O=C(c1ccc([N+](=O)[O-])cc1)N1CCc2ccccc2C1	-3%	34%	3%	-4	-1%
CCCCn1c(=N)n(CC(=O)c2ccco2)c2ccccc21	-16%	-30%	2%	?	-11%
O=C(Nc1ccccc1Oc1ccccc1)c1cnccn1	-2%	-15%	-9%	20	-5%
Cc1cc(C)nc(NS(=O)(=O)c2ccc(NC(=O)C3COc4ccccc4O3)cc2)n1 (stereo unspecified)	-4%	2%	-1%	-13	-4%
CC(C)c1ccc(NC(=O)c2cc(-c3cc(F)ccc3OCC3CCCO3)n[nH]2)cc1 (stereo unspecified)	/	/	/	-11	/
Cc1ccc(S(=O)(=O)NCC(=O)N/N=C/c2ccccc2O)cc1	13%	5.6µM*	?	116	?
COCCOC(=O)c1ccccc1C(=O)OCCOC	/	-9%	/	/	9%
CC(C)C[C@@H](CN1CCC[C@@H]1CN1C(=O)C(=O)NC[C@@H]1Cc1ccc(O)cc1)N1C[C@H](Cc2ccc(O)cc2)N(CC2CCCCCC2)C(=O)C1=O	/	/	/	-13	/
Cc1cccc(C)c1NC(=O)CCCCCC1NC(=O)NC1C (stereo unspecified)	1%	-1%	-11%	-55*	2%
Cc1ccccc1C(=O)N1CCC(C(=O)N2CCN(c3ncccn3)CC2)CC1	?	/	-4%	34	/
Cc1ccc(NC(=O)CSc2nc(C)c(C)c(C)n2)cc1S(=O)(=O)N1CCOCC1	0%	/	3%	32	/
O=C(Nc1ccc2nc(-c3cccs3)c(-c3cccs3)nc2c1)N1CCOCC1	18µM*	-13%	23µM*	-60*	-2%
CCOC(=O)C(C)N1c2cccc3cccc(c23)S1(=O)=O (stereo unspecified)	/	/	/	3	/
CC(=O)Nc1ccc(S(=O)(=O)NCCSCc2c(Cl)cccc2Cl)cc1	23µM*	?	6%	-66*	-28%
CCCC1/C(=N/O)CC(c2ccccc2)NC1c1ccccc1 (stereo unspecified)	2%	?	0%	-98*	?
CC(NC(=S)NCc1ccc(F)cc1)C12CC3CC(CC(C3)C1)C2 (stereo unspecified)	?	1.8µM*	-48%	-84*	5µM*
SMILES	MCF10A rerep	RORg inh	SW480 rerep	IL-1B inflam inh	Gal4-VP16 FLuc
CCn1c2ccccc2c2cc(NC(=O)C(=O)N3CCOCC3)ccc21	1%	24%	-118%	?	-5%
CN1CCN(CCCN2c3ccccc3Sc3ccc(C(F)(F)F)cc32)CC1	23µM*	?	?	?	14µM*!
Cn1c(CN2CCCC2)nc2cc(NC(=O)COc3ccc(Cl)cc3)ccc21	29%	-38%	6%	-68*	7%
COc1ccc(-c2nc(NC(C)=O)sc2-c2ccccc2)cc1	23µM*	-2%	?	0	-2%
CC(=O)Nc1ccc(OCCC[n+]2ccccc2)cc1	2%	4%	i[1.84 µM]	0	3%
Cc1ccc(Nc2cc(C)nc3c(C)cccc23)cc1	7%	-21%	0%	-88*	0%
